Experimental data taken from the supplement of paper PMC11732987, “Enantioselective OTUD7B fragment discovery through chemoproteomics screening and high-throughput optimisation” (Communications Chemistry, 2025).

How the values were obtained:
Assay in all cases: log2 ratio of Biotin-Ahx-Ub-VS probe labelling (fragment/DMSO); higher = less target engagement (more negative = stronger competition), active = hit call of the paper (q ≤ 0.05, log2 ratio ≤ -1)
Conditions in all cases: compound concentration: 200 uM; treatment time: 3 h
[1] = biological target: USP9X (UniProt Q93008)
USP9X, sequence (Q93008 whole entry, the tested form may be a part): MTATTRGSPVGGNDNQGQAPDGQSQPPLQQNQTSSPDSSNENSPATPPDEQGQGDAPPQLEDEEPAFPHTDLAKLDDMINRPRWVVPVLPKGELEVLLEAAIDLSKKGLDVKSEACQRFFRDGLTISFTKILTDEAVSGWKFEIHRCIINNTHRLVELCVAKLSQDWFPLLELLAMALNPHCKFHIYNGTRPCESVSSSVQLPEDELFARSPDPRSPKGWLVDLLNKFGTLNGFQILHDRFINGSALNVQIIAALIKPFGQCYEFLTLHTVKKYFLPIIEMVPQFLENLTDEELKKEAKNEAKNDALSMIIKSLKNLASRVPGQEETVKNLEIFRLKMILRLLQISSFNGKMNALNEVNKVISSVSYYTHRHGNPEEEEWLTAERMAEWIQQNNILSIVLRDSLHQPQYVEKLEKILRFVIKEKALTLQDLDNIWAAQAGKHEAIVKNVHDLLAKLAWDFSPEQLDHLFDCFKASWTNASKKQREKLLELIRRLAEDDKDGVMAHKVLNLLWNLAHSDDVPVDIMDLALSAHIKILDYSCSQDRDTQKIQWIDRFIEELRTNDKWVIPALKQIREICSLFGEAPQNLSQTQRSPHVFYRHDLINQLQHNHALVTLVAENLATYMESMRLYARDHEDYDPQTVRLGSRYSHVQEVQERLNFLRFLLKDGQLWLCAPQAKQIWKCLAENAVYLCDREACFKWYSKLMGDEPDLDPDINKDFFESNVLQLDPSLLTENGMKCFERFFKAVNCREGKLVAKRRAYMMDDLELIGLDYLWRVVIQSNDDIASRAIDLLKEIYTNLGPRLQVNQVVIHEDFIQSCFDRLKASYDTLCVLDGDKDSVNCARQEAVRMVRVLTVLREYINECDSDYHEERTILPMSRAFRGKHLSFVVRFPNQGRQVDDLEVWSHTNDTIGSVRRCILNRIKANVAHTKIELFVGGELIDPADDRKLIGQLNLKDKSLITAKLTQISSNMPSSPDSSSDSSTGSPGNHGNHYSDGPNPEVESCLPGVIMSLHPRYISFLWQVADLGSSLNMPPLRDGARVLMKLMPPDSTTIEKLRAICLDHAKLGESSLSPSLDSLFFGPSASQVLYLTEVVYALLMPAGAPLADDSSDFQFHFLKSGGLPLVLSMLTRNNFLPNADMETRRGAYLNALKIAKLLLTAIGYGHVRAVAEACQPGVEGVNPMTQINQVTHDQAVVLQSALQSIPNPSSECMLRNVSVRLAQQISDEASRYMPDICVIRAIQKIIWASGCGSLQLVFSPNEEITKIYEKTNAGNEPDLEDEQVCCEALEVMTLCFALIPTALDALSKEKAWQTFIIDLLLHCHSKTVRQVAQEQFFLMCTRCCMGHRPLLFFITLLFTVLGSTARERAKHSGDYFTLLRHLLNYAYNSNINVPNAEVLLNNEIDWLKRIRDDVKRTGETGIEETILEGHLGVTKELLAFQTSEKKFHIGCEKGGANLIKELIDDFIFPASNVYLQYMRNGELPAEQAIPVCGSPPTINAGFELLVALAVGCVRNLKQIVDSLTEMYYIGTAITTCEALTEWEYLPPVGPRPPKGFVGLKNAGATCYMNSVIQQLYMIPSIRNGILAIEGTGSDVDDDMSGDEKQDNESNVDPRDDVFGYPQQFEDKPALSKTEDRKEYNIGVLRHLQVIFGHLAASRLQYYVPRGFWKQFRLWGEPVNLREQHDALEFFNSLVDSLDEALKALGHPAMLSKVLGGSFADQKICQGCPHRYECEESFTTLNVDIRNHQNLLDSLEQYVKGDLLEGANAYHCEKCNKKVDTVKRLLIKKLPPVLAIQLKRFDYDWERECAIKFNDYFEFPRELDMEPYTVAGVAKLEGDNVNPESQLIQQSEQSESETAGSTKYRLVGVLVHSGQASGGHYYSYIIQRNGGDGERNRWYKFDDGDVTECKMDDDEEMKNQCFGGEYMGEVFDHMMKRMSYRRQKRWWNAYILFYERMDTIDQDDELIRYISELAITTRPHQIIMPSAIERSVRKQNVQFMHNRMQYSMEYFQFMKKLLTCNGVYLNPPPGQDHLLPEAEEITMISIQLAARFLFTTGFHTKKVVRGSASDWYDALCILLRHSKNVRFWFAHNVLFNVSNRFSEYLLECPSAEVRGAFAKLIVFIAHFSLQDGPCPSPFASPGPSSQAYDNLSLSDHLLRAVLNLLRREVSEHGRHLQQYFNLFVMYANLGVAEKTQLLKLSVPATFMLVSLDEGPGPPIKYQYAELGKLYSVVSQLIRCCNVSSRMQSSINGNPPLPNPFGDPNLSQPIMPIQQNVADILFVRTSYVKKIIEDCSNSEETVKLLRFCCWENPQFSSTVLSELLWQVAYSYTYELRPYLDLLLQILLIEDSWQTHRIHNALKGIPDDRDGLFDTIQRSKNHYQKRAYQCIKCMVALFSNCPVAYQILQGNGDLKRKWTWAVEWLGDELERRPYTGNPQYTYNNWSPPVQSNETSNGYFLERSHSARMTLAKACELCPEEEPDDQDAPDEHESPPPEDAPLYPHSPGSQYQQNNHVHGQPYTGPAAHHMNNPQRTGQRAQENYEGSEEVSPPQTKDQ
Method in brief: (§1)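 Labelled DUBs from HEK293T lysate were NeutrAvidin-enriched, digested with LysC and trypsin, and run by diaPASEF LC-MS/MS. Before that, each 495 µg sample in Tris/CHAPS/IGEPAL buffer with protease inhibitors was treated in triplicate with fragment at 200 µM or vehicle for 3 h, then with Biotin-Ahx-Ub-VS at 0.5 µM final for 1 h. Values are average log2 ratios of fragment over vehicle by unpaired t-test, based on global-median-normalised Spectronaut label-free quantities from proteins with ≥2 unique peptides.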

[2] = biological target: UniProt O00487
UniProt O00487, sequence (O00487 whole entry): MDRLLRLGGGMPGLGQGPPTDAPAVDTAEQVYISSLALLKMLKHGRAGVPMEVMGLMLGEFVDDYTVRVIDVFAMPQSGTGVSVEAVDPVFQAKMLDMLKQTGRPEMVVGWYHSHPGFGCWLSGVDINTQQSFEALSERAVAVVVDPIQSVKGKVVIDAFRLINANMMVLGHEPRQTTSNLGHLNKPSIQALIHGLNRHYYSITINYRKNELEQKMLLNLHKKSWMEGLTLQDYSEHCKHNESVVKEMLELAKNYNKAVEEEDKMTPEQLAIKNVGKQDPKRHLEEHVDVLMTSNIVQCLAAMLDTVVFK
Method in brief: as §1

[3] = biological target: UniProt O00507
Method in brief: as §1

[4] = biological target: UniProt P51784
UniProt P51784, sequence (P51784 whole entry): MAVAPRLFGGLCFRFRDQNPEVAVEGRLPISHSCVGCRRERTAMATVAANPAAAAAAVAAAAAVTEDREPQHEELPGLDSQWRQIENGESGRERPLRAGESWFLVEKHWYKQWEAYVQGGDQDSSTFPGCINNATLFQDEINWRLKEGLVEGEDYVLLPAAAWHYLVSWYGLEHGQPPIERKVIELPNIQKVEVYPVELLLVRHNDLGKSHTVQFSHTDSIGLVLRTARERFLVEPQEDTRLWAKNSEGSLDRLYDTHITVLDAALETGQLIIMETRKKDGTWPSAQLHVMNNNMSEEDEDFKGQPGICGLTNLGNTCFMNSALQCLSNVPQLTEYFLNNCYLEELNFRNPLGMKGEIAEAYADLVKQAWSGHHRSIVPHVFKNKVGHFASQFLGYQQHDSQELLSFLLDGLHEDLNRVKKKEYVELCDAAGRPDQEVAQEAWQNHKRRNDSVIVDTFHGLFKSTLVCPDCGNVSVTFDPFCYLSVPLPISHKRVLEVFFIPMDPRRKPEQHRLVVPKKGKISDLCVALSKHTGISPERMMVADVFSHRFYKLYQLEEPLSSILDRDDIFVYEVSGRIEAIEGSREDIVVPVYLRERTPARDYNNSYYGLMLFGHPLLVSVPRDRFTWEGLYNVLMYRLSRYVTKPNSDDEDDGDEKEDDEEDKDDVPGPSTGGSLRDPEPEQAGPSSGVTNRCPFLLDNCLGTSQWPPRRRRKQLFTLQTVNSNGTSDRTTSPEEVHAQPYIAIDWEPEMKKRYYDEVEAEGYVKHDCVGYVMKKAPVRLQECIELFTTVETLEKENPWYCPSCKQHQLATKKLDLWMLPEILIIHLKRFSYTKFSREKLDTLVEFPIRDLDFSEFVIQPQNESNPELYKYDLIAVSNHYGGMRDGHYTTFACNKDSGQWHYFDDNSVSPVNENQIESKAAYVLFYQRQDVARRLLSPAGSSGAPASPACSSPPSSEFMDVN
Method in brief: as §1

[5] = biological target: T1, UniProt Q5T2D3
T1 sequence (whole entry): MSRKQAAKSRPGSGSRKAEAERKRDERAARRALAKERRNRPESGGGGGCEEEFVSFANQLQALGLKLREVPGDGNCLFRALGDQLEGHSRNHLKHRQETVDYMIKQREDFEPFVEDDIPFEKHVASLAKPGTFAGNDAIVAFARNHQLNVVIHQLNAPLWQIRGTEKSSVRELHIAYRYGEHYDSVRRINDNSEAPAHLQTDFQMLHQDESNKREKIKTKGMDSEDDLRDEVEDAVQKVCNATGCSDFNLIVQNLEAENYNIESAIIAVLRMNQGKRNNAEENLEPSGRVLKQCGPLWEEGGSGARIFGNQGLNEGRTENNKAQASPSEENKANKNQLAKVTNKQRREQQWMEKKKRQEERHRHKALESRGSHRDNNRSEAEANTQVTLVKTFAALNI
Method in brief: as §1

[6] = biological target: T2, UniProt Q8TE49
T2 sequence (whole entry): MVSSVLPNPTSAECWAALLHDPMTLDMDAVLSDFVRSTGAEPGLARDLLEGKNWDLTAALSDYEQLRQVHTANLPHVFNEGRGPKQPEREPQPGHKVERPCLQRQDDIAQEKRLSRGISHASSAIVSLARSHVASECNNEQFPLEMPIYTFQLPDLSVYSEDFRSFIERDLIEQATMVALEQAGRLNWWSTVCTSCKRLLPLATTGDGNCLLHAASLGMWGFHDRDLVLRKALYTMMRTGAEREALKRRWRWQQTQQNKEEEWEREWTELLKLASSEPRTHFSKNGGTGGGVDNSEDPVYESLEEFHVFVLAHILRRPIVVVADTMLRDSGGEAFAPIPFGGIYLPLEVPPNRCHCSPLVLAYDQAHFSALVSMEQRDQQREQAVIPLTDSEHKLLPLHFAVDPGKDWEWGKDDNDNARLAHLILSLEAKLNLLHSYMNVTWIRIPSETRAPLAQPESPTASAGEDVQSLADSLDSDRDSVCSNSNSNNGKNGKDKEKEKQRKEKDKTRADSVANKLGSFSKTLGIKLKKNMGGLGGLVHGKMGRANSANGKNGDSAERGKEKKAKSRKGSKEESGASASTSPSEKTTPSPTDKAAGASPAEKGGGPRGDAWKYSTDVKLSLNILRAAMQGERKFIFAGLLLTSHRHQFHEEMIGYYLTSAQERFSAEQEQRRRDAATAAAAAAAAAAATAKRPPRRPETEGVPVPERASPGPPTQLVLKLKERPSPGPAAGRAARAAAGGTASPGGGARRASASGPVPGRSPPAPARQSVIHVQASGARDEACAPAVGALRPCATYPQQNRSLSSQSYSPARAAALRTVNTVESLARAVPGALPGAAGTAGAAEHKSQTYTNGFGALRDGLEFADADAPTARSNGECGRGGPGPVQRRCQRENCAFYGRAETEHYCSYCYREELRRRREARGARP
Method in brief: as §1

[7] = biological target: T3, UniProt Q9P2H5
T3 sequence (whole entry): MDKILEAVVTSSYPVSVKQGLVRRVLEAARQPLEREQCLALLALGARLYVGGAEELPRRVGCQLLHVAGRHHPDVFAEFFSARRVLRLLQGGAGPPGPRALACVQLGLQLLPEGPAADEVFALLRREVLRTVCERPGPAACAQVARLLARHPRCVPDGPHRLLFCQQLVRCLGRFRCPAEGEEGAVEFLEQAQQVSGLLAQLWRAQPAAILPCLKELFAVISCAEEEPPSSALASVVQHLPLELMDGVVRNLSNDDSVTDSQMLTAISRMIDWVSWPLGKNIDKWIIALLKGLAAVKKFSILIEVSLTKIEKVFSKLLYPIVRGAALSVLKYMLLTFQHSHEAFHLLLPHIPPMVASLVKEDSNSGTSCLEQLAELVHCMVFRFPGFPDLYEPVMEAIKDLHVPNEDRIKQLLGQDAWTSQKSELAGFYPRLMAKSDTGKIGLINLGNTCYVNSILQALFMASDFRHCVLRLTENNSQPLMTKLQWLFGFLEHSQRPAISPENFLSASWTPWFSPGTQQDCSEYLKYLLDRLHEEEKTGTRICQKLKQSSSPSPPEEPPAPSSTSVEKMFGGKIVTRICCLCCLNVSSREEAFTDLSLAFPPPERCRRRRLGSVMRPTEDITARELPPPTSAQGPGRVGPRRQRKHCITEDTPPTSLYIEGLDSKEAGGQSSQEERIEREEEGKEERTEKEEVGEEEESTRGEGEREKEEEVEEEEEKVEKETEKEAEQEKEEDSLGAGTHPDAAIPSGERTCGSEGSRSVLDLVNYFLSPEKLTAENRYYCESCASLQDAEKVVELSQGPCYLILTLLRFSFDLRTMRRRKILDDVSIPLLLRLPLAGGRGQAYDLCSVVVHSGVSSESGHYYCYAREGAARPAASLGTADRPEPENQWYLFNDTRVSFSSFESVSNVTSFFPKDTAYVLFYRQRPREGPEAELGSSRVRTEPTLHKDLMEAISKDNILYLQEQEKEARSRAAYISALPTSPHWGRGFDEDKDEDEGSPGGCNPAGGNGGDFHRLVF
Method in brief: as §1

[8] = biological target: T4, UniProt Q9UGI0
T4 sequence (whole entry): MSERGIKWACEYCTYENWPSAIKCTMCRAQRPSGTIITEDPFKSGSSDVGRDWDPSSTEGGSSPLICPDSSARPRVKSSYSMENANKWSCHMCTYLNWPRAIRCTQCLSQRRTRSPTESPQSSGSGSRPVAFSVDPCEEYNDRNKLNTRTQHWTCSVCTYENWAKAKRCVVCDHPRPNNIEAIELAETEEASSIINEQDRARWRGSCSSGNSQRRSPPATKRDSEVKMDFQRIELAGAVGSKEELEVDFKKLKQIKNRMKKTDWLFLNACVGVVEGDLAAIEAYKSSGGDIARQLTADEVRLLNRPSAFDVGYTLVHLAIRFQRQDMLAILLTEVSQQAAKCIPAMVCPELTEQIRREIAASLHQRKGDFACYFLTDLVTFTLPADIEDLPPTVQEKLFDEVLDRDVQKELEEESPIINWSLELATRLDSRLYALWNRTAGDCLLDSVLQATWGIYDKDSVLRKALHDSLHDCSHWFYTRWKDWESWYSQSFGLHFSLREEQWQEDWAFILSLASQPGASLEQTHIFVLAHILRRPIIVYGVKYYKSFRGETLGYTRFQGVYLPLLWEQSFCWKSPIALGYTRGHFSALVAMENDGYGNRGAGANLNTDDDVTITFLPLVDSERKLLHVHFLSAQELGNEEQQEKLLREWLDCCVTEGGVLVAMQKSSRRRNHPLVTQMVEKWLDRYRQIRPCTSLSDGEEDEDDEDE
Method in brief: as §1

[9] = biological target: T5, YOD1 (UniProt Q5VVQ6)
T5 sequence (whole entry): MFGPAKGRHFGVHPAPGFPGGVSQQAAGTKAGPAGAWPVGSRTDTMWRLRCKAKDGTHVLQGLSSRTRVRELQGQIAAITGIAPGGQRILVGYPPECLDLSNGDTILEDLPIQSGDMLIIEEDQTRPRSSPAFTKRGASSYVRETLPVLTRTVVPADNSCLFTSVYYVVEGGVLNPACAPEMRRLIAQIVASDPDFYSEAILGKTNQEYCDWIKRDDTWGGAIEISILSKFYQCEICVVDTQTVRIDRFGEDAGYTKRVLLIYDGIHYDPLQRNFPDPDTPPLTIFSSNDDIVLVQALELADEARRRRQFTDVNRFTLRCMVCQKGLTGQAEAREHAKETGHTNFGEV
Method in brief: as §1

Measured: log2 ratio of Biotin-Ahx-Ub-VS probe labelling

Cc1ccc(C)c(Oc2ccc(CNC(=O)CCl)cn2)c1.Cl
inactive: [1] -0.677 | [2] -0.0677 | [3] -0.379 | [4] -0.367 | [5] -0.187 | [6] -0.677 | [7] -0.375 | [8] -0.886 | [9] -0.149
